The subject of assay [1] is MILI (PIWIL2) piRISC loaded with L1MC piRNA (26 nt). As to the kind of experiment: pre-steady-state target cleavage rate (min^-1); guide: L1MC piRNA 5'p-UAACUAAAUACUAUGCAAGCUGUAGG; higher = faster piRNA-guided slicing of the target. In outline: (§1)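 A transcribed, DNA-blocked target RNA library […] was incubated at 33 °C for 0–8 or 0–960 min with 1 nM active affinity-purified piRISC carrying one synthetic guide, in HEPES–potassium acetate buffer with or without 500 nM GTSF1 partner protein. Uncleaved targets were then sequenced and normalised to depth and to weakly complementary targets. Data from three trials were pooled, with k3 capped at 0.0001 min^-1, and a burst-and-steady-state fit yielded the pre-steady-state cleavage rate.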

Assay [2] concerns EfPiwi piRISC loaded with L1MC piRNA (26 nt). The experiment in a line: pre-steady-state target cleavage rate (min^-1); auxiliary factor: 500 nM Ephydatia muelleri Gtsf1; guide: L1MC piRNA 5'p-UAACUAAAUACUAUGCAAGCUGUAGG; MIWI and MILI are mouse PIWI proteins and EfPiwi is from a freshwater sponge; tags in brackets are library labels; higher = faster piRNA-guided slicing of the target. In outline: as §1
[3] abbreviates: auxiliary factor: 500 nM mouse GTSF1.
Where [4] appears, read: auxiliary factor: none (no GTSF1).

± gives the standard deviation.

Turning to UCCUCCUAGAGCAUGCAUAGUAUUUAGUUA, the “pre-steady-state target cleavage rate” value was 0.2 ± 0.019 in assay [1] (setting [3]), 0.00564 ± 0.0018 in assay [1] (setting [4]) and 0.0163 ± 0.0058 in assay [2].

As to UCCUGGAACAGCUUCCAUUGUAUUUAGUUA, the “pre-steady-state target cleavage rate” value in assay [1] (setting [3]) is 0.11 ± 0.019; in assay [1] (setting [4]), 0.00471 ± 0.0022; in assay [2], 0.00345 ± 0.0017.

On to UCCUGGAUCAGCAUUGCAUAGUAUUUAGUUA, for which the “pre-steady-state target cleavage rate” value was determined as 0.278 ± 0.024 in assay [1] (setting [3]), 0.0103 ± 0.0029 in assay [1] (setting [4]) and 0.0605 ± 0.015 in assay [2].

As for UCCUCCAACAGCUUGCAUAGUAUUUAGUAA, the “pre-steady-state target cleavage rate” value in assay [1] (setting [3]) stood at 0.232 ± 0.02; in assay [1] (setting [4]), 0.00476 ± 0.0022; in assay [2], 0.00668 ± 0.0028.

As for UCCUGCUACAGCCUUGCAUAGUAUUUAGUUA, the “pre-steady-state target cleavage rate” value in assay [1] (setting [3]) was determined as 0.308 ± 0.025; in assay [1] (setting [4]), 0.00822 ± 0.0026; in assay [2], 0.0116 ± 0.0041.

Regarding UCCUGGAACAGCAUGCAUAGUUUUUAGUUA, the “pre-steady-state target cleavage rate” value turned out to be 0.0418 ± 0.011 in assay [1] (setting [3]), 0.00553 ± 0.0023 in assay [1] (setting [4]) and 0.00387 ± 0.0016 in assay [2].

With UCCUCGUACUGCUUGCAUAGUAUUUAGUUA, the “pre-steady-state target cleavage rate” value in assay [1] (setting [3]) was 0.264 ± 0.0097; in assay [1] (setting [4]), 0.00745 ± 0.0024; in assay [2] it was 0.0721 ± 0.018.

On to UCCUGGAUGUGCUCGCAUAGUAUUUAGUUA, for which the “pre-steady-state target cleavage rate” value in assay [1] (setting [3]) turned out to be 0.155 ± 0.018; in assay [1] (setting [4]) it was 0.00981 ± 0.0026; in assay [2] it was 0.00512 ± 0.0021.

UCCUGCAACAGCAUGCAUAGUAUUUAGUUA: the “pre-steady-state target cleavage rate” value in assay [1] (setting [3]) amounted to 0.329 ± 0.023; in assay [1] (setting [4]) it was 0.00926 ± 0.0035; in assay [2], 0.0232 ± 0.0055.

Turning to UCCUGGUACAGCUUGCAUAGUAAUUUAGUUA, the “pre-steady-state target cleavage rate” value in assay [1] (setting [3]) amounted to 0.186 ± 0.025; in assay [1] (setting [4]) it was 0.0129 ± 0.0045; in assay [2] it was 0.00647 ± 0.0026.

UCCUGCUACAGCUUGCAUAGUAUUUGAGUUA: the “pre-steady-state target cleavage rate” value in assay [1] (setting [3]) came out at 0.135 ± 0.02; in assay [1] (setting [4]), 0.00331 ± 0.0024; in assay [2], 0.0068 ± 0.0022.

For UCCUCCUACUCGUUGCAUAGUAUUUAGUUA, the “pre-steady-state target cleavage rate” value is 0.211 ± 0.018 in assay [1] (setting [3]), 0.00864 ± 0.002 in assay [1] (setting [4]) and 0.101 ± 0.025 in assay [2].

UCCUCCUUCAGCUUGCAUAGUAUUUAGAUA: the “pre-steady-state target cleavage rate” value in assay [1] (setting [3]) turned out to be 0.157 ± 0.022; in assay [1] (setting [4]), 0.00242 ± 0.0024; in assay [2] it was 0.00476 ± 0.0027.

For the sequence UCCUGGAUGAGCUAUGCAUAGUAUUUAGUUA, the “pre-steady-state target cleavage rate” value in assay [1] (setting [3]) is 0.202 ± 0.013; in assay [1] (setting [4]), 0.0126 ± 0.0025; in assay [2], 0.0256 ± 0.0076.

In the case of UCCUGGAUGUGGUUGCAUAGUAUUUAGUAA, the results for the “pre-steady-state target cleavage rate” value in assay [1] (setting [3]), in assay [1] (setting [4]) and in assay [2] were 0.0925 ± 0.021, 0.0105 ± 0.0041 and 0.11 ± 0.056, respectively.

In the case of UCCUGGUACAGCUUGCCAUAGUAUUUAGUUA, the figures for the “pre-steady-state target cleavage rate” value in assay [1] (setting [3]), in assay [1] (setting [4]) and in assay [2] were 0.224 ± 0.059, 0.00532 ± 0.0033 and 0.0045 ± 0.0021, respectively.

On to UCCUGGAACUGCUUGGAUAGUAUUUAGUUA, for which the “pre-steady-state target cleavage rate” value worked out at 0.222 ± 0.013 in assay [1] (setting [3]), 0.0109 ± 0.0023 in assay [1] (setting [4]) and 0.0527 ± 0.014 in assay [2].

Source of the values: the supplement of paper PMC10338343.
